Our source for the Inhibition values is ChEMBL document CHEMBL1157539, “Thousands of chemical starting points for antimalarial lead identification” (Nature, 2010).

SMILES strings stand for the structures.

This test has as its system Plasmodium falciparum. The test can be described thus: GSK_TCMDC: Inhibition of Plasmodium falciparum 3D7 in whole red blood cells, using parasite LDH activity as an index of growth. Test compounds present at 2uM. The class given is functional.
Regarding `FC(F)(F)c1ccc2[nH]c(-c3cccc(-c4ccc(CNCc5cnn(-c6ccccc6)n5)cc4)c3)nc2c1.O=C(O)C(F)(F)F`, the Inhibition is recorded as 100%.

Take `CC(C)(C)NCCN(Cc1ccc(-c2ccc(C(F)(F)F)cc2)cc1)C(=O)Cn1c(SCc2ccc(F)cc2)nc(=O)c2c1CCC2.O=C(O)C(O)C(O)C(=O)O`: the Inhibition is listed as 97%.

`O=C(CCc1c[nH]cn1)Nc1ccc(-c2ccc(-c3nc4cc(F)ccc4[nH]3)cc2)cc1` displayed an Inhibition of 99%.

In the case of `CC(=O)Nc1nc(C(=O)Nc2ccc(-c3cccc(-c4nc5cc(F)ccc5[nH]4)c3)cc2)cs1`, the Inhibition turned out to be 94%.

On to `CCCCCCc1cc2cc(-c3nc(-c4ccc(OC)cc4)cs3)c(=O)oc2cc1O`, for which the Inhibition is on record as 97%.

The compound `Cc1ccc2[nH]c(C)cc(=NN=Cc3ccccc3F)c2c1` came in with an Inhibition of 97%.

`CC1(C)CC(NC(=O)NC2CCN(Cc3ccccc3)CC2)CC(C)(CNC(=O)NC2CCN(Cc3ccccc3)CC2)C1` (stereo not given) had an Inhibition of 93%.

Compound `COc1ccc(Nc2nccc(NCC(O)c3ccc(C(F)(F)F)cc3)n2)cc1` (stereo not given) came in with an Inhibition of 98%.

In turn, `CC1(C)N=C(N)N=C(N)N1c1cccc(C(F)(F)F)c1.Cl` registered an Inhibition of 95%.

As to `CN1CCN(CCCN(Cc2ccc(-c3ccc(CNCc4ccc5c(c4)OCO5)cc3)cc2)C(=O)Nc2ccccc2)CC1.O=C(O)C(F)(F)F`, the Inhibition amounted to 94%.

With `CCCCCCSc1nnc(COc2cccc3ccccc23)n1-c1ccc(OC)cc1`, the Inhibition was determined as 99%.

Regarding `CN(Cc1ccc(-c2ccc(C(F)(F)F)cc2)cc1)C(=O)Cn1c(CCc2cccc(F)c2F)nc(=O)c2ccc(N3CCN(CCN4CCCCC4)CC3)nc21.O=C(O)C(O)C(O)C(=O)O`, the Inhibition is reported as 100%.

For the compound `O=S(=O)(Nc1ccc(CCN2CCCCC2CCN2CCCC2)cc1)c1cccc2cccnc12` (stereo not given), the Inhibition is reported as 100%.

`Cl.O=C(NC1CCN(CC2(c3ccc(Cl)cc3)CCCCC2)CC1)c1cc[nH]n1` came in with an Inhibition of 98%.

For `CCn1c(C2CCN(CCC3CCN(C(=O)/C=C/c4ccc(Cl)c(Cl)c4)CC3)CC2)nc2ccccc21`, the Inhibition is 86%.

In turn, `CCN(CC)CCN(Cc1ccc(-c2ccc(C(F)(F)F)cc2)cc1)C(=O)Cn1cc(Cc2cnn(C)c2)c(=O)nc1/C=C/c1ccc(F)cc1.O=C(O)C(O)C(O)C(=O)O` gave an Inhibition of 96%.

For `c1ccc(-c2csc(Nc3nc4cc5c(cc4s3)OCO5)n2)nc1`, the Inhibition is 81%.

With `CC(C)NCc1ccc(-c2ccc(-c3nc4cc(F)ccc4[nH]3)cc2)cc1.O=C(O)C(F)(F)F`, the Inhibition was found to be 100%.

In the case of `Clc1ccc(CNC2CCN(CC3CCCCC3)CC2)cc1.O=C(O)C(F)(F)F`, the Inhibition is on record as 92%.

The compound `CC(C)c1cc2c(ccc3nc(N)nc(N)c32)o1` gave an Inhibition of 99%.

Turning to `CCCCCc1cc(OCCN(C)C)cc2c1C(=O)CC(C)(C)O2.Cl`, the Inhibition is reported as 98%.

In turn, `CS(=O)(=O)c1ccc(CNCc2ccc(-c3cccc(-c4nc5ccccc5[nH]4)c3)cc2)cc1.O=C(O)C(F)(F)F` gave an Inhibition of 100%.

In the case of `CN1CCN(c2cc(NC(=O)Nc3ccc(-c4ccncc4)c(Cl)c3)ccc2Br)CC1`, the Inhibition was determined as 100%.

The compound `CC1(C)Cc2c([nH]c3ccccc23)C(CCCCCCCCC2=NC(C)(C)Cc3c2[nH]c2ccccc32)=N1.Cl` had an Inhibition of 99%.

With `Cc1ccc(C)c(S(=O)(=O)Nc2ccc(Br)cc2C(=O)Nc2cccc(C(F)(F)F)c2)c1`, the Inhibition was 81%.

Turning to `NC(CC1CC(=O)N1CC(=O)O)C(=O)O` (stereo not given), the Inhibition was 95%.

As to `Cc1cnc(NC(=O)c2cn(-c3ccccc3)nc2-c2cccs2)s1`, the Inhibition turned out to be 91%.

Take `O=C(Nc1ccc(OC2CCN(Cc3ccc(F)cc3)C2)c(Cl)c1)c1ccsc1.O=C(O)C(F)(F)F` (stereo not given): the Inhibition was 98%.

In turn, `CCN(c1ccccc1)S(=O)(=O)c1ccc(NC(=O)c2cc(-c3cc(C)ccc3O)n[nH]2)cc1` yielded an Inhibition of 99%.

Compound `Cc1cccc2nc(-c3ccc(-c4cccc(NC(=O)C(C)CN(C)C)c4)cc3)[nH]c12` (stereo not given) gave an Inhibition of 99%.

For the compound `Cl.NCC1(c2nc(-c3ccc(Cl)c(O)c3)c(-c3ccncc3)[nH]2)CCCCC1`, the Inhibition was found to be 98%.

`O=C(Nc1cccc(-c2ccc(CN3CCC(O)CC3)cc2)c1)c1ccc(Cl)cc1.O=C(O)C(F)(F)F` had an Inhibition of 95%.

Compound `O=C(C=Cc1ccc(-c2ccccc2)cc1)N1CCC(CCN2CCC(c3c[nH]c4ccccc34)CC2)CC1` registered an Inhibition of 87%.

Consider `CCCCc1ccc(C(=O)NC2CCN(C[C@H](O)c3ccnc4ccc(OC)cc34)CC2)cc1`, for which the Inhibition is 91%.

Turning to `O=C(O)c1ccc(OCOCOc2ccc(C(=O)O)c(O)c2)cc1O`, the Inhibition is recorded as 99%.

As for `O=C1CC(C(=O)Nc2cccc(-c3cccc(-c4nc5ccccc5[nH]4)c3)c2)c2ccccc2N1` (stereo not given), the Inhibition is on record as 84%.

`CCCCCCNC(=O)C1Cc2c([nH]c3ccc(Br)cc23)C2(CCN(CCc3ccccc3)CC2)N1` (stereo not given) returned an Inhibition of 100%.

`COc1cc(F)c2ncc(Cl)c(CCN3CCC(NCc4ccc5c(c4)OCCO5)CC3)c2c1.Cl` gave an Inhibition of 97%.

In turn, `CC(C)(C)c1ccc2nccc(Nc3cccc(O)c3)c2c1` displayed an Inhibition of 99%.

In turn, `Cl.N#Cc1ccc2c(c1)CCN(CCC1CCC(NC(=O)c3cc4cccc([N+](=O)[O-])c4[nH]3)CC1)C2` (stereo not given) returned an Inhibition of 100%.
